Hits are enriched below; roughly 19% of the tested compounds scored in any of these assays.
IL1B secr inh – inflammasome signaling inhibition, IL-1 beta readout; THP-1 LPS/ATP IL-1B secretion, AlphaLISA, 16 h; active compounds read low; activity change, % at 57.5 µM; actives 4.7% (n = 360,000); in the data active = activity change below about -50%; inconclusive = mostly about -30% to -49%; also: % is scaled to controls: 0 for no effect and ±100 for the full control effect
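THP-1 cells pretreated 1 hr with compounds (up to 57.5 uM final), then stimulated with LPS (250 ng/mL final) plus ATP (1.25 mM final); secreted IL-1B measured by AlphaLISA after 16 hr, decreased signal indicating inhibition.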
TDP1 inh – inhibitors of human tyrosyl-DNA phosphodiesterase TDP1. recombinant TDP1, AlphaScreen DNA substrate cleavage. Potency, µM (doses to about 130 µM), for inactives: at the highest dose activity change, negative = inhibition, most hits filed as inhibitors. actives 0.28% (n = 350,000). AID 485290; also: potency is read from the fitted curve at half-maximal effect; % is scaled to controls: 0 for no effect and ±100 for the full control effect; nearly all actives have a fitted effect of over 40% in size
Target sequence (Q9NUW8 whole entry, looked up): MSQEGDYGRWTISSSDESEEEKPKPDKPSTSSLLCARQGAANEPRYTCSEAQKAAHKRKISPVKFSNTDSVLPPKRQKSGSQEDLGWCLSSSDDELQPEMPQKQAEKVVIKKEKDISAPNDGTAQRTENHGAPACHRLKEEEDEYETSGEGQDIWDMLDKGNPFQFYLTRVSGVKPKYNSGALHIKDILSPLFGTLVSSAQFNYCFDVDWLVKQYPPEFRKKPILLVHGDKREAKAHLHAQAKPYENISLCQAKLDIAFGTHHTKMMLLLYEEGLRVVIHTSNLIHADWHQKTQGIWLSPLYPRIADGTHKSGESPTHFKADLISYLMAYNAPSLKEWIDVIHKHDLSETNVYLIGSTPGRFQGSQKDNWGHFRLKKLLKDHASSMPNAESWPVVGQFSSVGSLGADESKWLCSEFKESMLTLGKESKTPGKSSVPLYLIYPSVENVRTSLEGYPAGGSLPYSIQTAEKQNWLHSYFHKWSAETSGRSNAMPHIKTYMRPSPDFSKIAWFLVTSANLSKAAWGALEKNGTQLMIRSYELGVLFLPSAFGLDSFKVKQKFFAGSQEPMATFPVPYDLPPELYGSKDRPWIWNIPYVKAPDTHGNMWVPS
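Tdp1 1 nM final; 15 min RT w/ cpd; substrate 15 nM, 5 min; beads 10 ug/ml, 10 min; AlphaScreen read. Neg ctrl: no enzyme.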
TGFb inhibitor – TGF-b pathway inhibition | HepG2 CAGA-GFP TGF-b/SMAD3 reporter, GFP fluorescence, 18 h; TGF-beta stimulated, 500 pg/mL final | Potency, µM (titrated, usually from 46.1 µM), for the others: at the highest dose activity, negative = inhibition, hits mostly inhibitors | actives 1.2% (n = 410,000) | AID 588855; also: potency is read from the fitted curve at half-maximal effect; % is scaled to controls: 0 for no effect and ±100 for the full control effect; nearly all actives have a fitted effect of over 65% in size
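Using HEPG2 CAGA-GFP reporter cells at 1000 cells/well, we pinned test compounds, stimulated with recombinant TGF-beta (500 pg/mL final) and measured total well GFP after 18 h.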
TDP1 cell noCPT – qHTS for Inhibitors of human tyrosyl-DNA phosphodiesterase 1 (TDP1): qHTS in cells in absence of CPT. DT40 Tdp1-/- hTDP1 cells, no CPT, ATP luminescence, 48 h. Potency, µM (doses to about 46.2 µM), for inactives: top-dose activity change, negative = growth inhibition, most hits filed as inhibitors. actives 15% (n = 420,000). AID 686978, 2013; also: potency is read from the fitted curve at half-maximal effect; % is scaled to controls: 0 for no effect and ±100 for the full control effect; nearly all actives have a fitted effect of over 55% in size
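Readout: luminescence from CellTiter-Glo after 30 min in the dark at RT. Cells: DT40 Tdp1-/- with stable hTDP1, 400/well. Exposure: compounds alone, ≥48 hr, 37 °C.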
DT40 TDP1 CPT – growth inhibition of DT40 Tdp1-/-;hTDP1 cells with camptothecin (screen for TDP1 inhibitors). chicken DT40 Tdp1-/-;hTDP1 cells + 20 nM CPT, ATP luminescence, 48 h. actives 12% (n = 420,000). Potency, µM (doses to about 46.2 µM), without a hit: at the top dose activity change, negative = growth inhibition, usual class: inhibitors; also: potency is read from the fitted curve at half-maximal effect; % is scaled to controls: 0 for no effect and ±100 for the full control effect; nearly all actives have a fitted effect of over 55% in size
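Chicken DT40 Tdp1-/- cells complemented with human TDP1, 400 cells/well, exposed to compounds plus 20 nM camptothecin for at least 48 h at 37 C; viability read as ATP content by CellTiter-Glo luminescence.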
HepG2 tox – kills HepG2 cells in TGF-b inhibitor counter-screen; HepG2 CAGA-GFP viability, ATP luminescence, 18 h; Potency, µM (highest dose often 46.1 µM), for inactives: at the highest dose activity change, negative = cytotoxicity, usual class: cytotoxic; actives 0.76% (n = 410,000); AID 588856; also: potency is read from the fitted curve at half-maximal effect
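HepG2 CAGA-GFP cells (1000/well, DMEM with 1% FBS) received compound, then TGF-beta at 500 pg/mL final, and were incubated 18 hours at 37 degrees C. Viability was read by CellTiter-Glo luminescence. Media-only wells were set as complete cell-killing and DMSO as no toxicity.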
The depositor's hits bear a star; ? = inconclusive; nt = no result shown; ! = not confirmed by another sample; [ ] = another dose, or the depositor's remark. Unless noted, calls follow the shape of the dose curve; as a rule, active = well fitted curve in the direction sought with a large enough effect; inconclusive = small, poorly fitted or top-dose-only effect, or another doubt; inactive = no such curve, though single readings can be large; an effect the other way counts as inactive or inconclusive.

SMILES	IL1B secr inh	TDP1 inh	TGFb inhibitor	TDP1 cell noCPT	DT40 TDP1 CPT	HepG2 tox
CCCCNC(=O)CN1C(=O)CN=C(c2ccccc2)c2ccccc21	-9.1	-1.2%	15.3%	?	-25.3%	10.1%
CC1CC[C@@]2(OC1)OC1C(O)C3C4CC[C@H]5CC(O[C@@H]6O[C@@H](CO)[C@H](OC7OC(CO)C(O)C(OC8OCC(O)C(O)[C@H]8O)[C@@H]7O[C@@H]7OC(CO)[C@H](O)[C@@H](O[C@@H]8OC(CO)C(O)C(O)C8O)C7O)C(O)C6O)C(O)C[C@]5(C)C4CC[C@]3(C)C1C2C (stereo partly drawn)	nt	7.7%	nt	1.3µM*	2.31µM*	nt
COc1ccccc1-n1c(Cc2ccccc2)nc2ccccc2c1=O	?	4.8%	-1.0%	-29.6%	1.8%	-23.2%
O=c1c2ccccc2nc(-c2ccc(-c3ccccc3)cc2)n1-c1ccncc1	-19.4	9.5%	?	20.6µM*	?	-31.7%
CC(C)=CC1C(C(=O)OCc2cccc(Oc3ccccc3)c2)C1(C)C (stereo not drawn)	nt	nt	nt	-3.9%	-10.4%	nt
CCc1nc2ccccc2c(=O)n1-c1ccc2ccccc2c1	12.0	1.8%	14.1%	?	?	6.0%
COc1ccccc1CC(=O)N1CCN(CCc2ccccc2)CC1	5.1	3.2%	0.5%	?	21.7%	-0.9%
C[C@H](Cc1ccc2c(c1)OC(C(=O)O)(C(=O)O)O2)NC[C@H](O)c1cccc(Cl)c1	nt	5.8%[56.1 µM]	nt	nt	nt	nt
CCCCOC1NC(=O)NC(=O)C1(F)C(=O)OCC (stereo not drawn)	23.8	nt	1.9%	?	?	10.4%
CCc1ccc([C@H]2[C@@H]3C(=O)C[C@@H]4C(=O)N(Cc5ccccc5)C(=O)[C@@H]4[C@@H]3CN2S(=O)(=O)c2ccc(C)cc2)cc1	-14.6	nt	?	?	?	1.6%
CC(=O)Nc1cccc(-c2csc(C(O)c3cccc(Cl)c3)n2)c1 (stereo not drawn)	5.3	nt	-13.5%	18.4µM*	23.1µM*	-31.3%
COc1ccc(CN2Cc3cnnn3-c3ccccc3C2C)cc1 (stereo not drawn)	21.2	nt	1.5%	16.4µM*	?	-17.9%
Nc1ncnc2c1nc(Sc1ccc(Cl)cc1)n2[C@@H]1O[C@@H]2COP(O)(=S)O[C@H]2[C@H]1O (stereo partly drawn)	nt	5.6%	nt	nt	nt	nt
O=C(CSc1nc(-c2ccc(Cl)cc2)[nH]c(=O)n1)Nc1cccc(Cl)c1	-16.8	nt	?	-8.3%	-18.9%	-2.5%
O=c1[nH]c(=O)n(-c2ccccc2)c(O)c1/C=C1/C(c2ccccc2)=Nc2ccccc21	22.1	-5.6%	-27.2%	2.31µM*	2.06µM*	-1.2%
CC(=O)NCC(=O)Nc1ccc(Br)cc1C(=O)c1ccccc1	nt	2.8%	-18.2%	-24.5%	4.1%	-34.8%
Cc1ccc(C(=O)Nc2cnn(-c3ccc(C(=O)N(C)Cc4n[nH]c5c4CCCC5)cc3)c2)c(C)c1	nt	nt	nt	?	14.5%[9.04 µM]	nt
CC[C@@]1(O)C(=O)OCc2c1cc1n(c2=O)Cc2cc3ccccc3nc2-1	nt	0.3%	-20.3%	0.0891µM*!	0.0794µM*	-39.3%
CC1CC[C@@]2(OC1)O[C@@H]1[C@@H](O)[C@H]3C4CC[C@H]5C[C@@H](O[C@@H]6O[C@H](CO)[C@H](O[C@@H]7O[C@H](CO)[C@@H](O)[C@H](O[C@@H]8OC[C@@H](O)[C@H](O)[C@H]8O)[C@H]7O[C@@H]7O[C@H](CO)[C@@H](O)[C@H](O[C@@H]8O[C@H](CO)[C@@H](O)[C@H](O)[C@H]8O)[C@H]7O)[C@H](O)[C@H]6O)[C@H](O)C[C@]5(C)C4CC[C@]3(C)[C@H]1[C@@H]2C (stereo partly drawn)	nt	16.1%[56.1 µM]	nt	6.68µM*	5.31µM*	nt
Cc1cc(C)c(Cn2c3ccccc3c3cnn(CC(=O)NCc4ccc(Cl)cc4)c(=O)c32)c(C)c1	nt	5.1%	-1.6%	23.1µM*	?	-0.5%
Cc1ccc(-c2nc3ncccc3o2)cc1NC(=O)c1cccc(OCC(C)C)c1	nt	nt	2.1%	?	-27.9%	-2.9%
COC(=O)C1=C(c2ccc(F)cc2OCc2ccccc2)C[C@@H]2CC[C@H]1N2C(=O)NCCOc1ccccc1	?	0.5%	?	16.4µM*	?	-19.8%
CCCN(CCC)c1c([N+](=O)[O-])cc(C(F)(F)F)cc1[N+](=O)[O-]	nt	16.0%[56.1 µM]	nt	-0.4%	-6.2%	nt
Nc1ncnc2c1ncn2[C@@H]1O[C@@H]2CO[P@](=O)(S)O[C@H]2[C@H]1O	nt	-1.0%	nt	nt	nt	nt
COC(=O)C1=C(c2ccc(S(C)(=O)=O)cc2)C[C@@H]2CC[C@H]1N2C(=O)NCc1ccc(F)cc1	41.2	nt	-1.5%	-13.7%	-0.3%	-12.4%
SMILES	IL1B secr inh	TDP1 inh	TGFb inhibitor	TDP1 cell noCPT	DT40 TDP1 CPT	HepG2 tox
C#CCCC[C@@H]1OC(=O)CNC(=O)C([C@@H](C)CC)NC(=O)[C@@H]2CCCN2C(=O)C([C@@H](C)CC)OC(=O)[C@H](Cc2ccccc2)N(C)C(=O)[C@H](C(C)C)NC(=O)C1(C)C (stereo partly drawn)	-14.3	nt	?	20.6µM*	13µM*	-20.2%
[O]=[Cr](=[O])([OH])[O][Cr](=[O])(=[O])[OH]	nt	6.31µM*!	nt	16.8µM*	?	nt
CCOC(=O)[C@]12Cc3ccccc3[C@H]1N(CCC(=O)OC)C(=O)c1ccccc12	nt	nt	nt	16.4µM*	18.4µM*	nt
CCOC(=O)CCN(SN(C)C(=O)Oc1cccc2c1OC(C)(C)C2)C(C)C	nt	-12.1%	nt	nt	nt	nt
C[C@H]1COC(=O)[C@@H](Cc2ccc(F)cc2)CC/C=C/C[C@@H](CC(=O)N(CCO)Cc2ccccc2)C(=O)N1	4.3	1.0%	-12.7%	23.1µM*	13µM*	-11.8%
CC(=O)OC(C)(C)/C=C/C(=O)[C@](C)(O)[C@H]1[C@H](O)C[C@@]2(C)[C@@H]3CC=C4[C@H](C[C@H](O)C(=O)C4(C)C)[C@]3(C)C(=O)C[C@]12C	-111.8*	0.0%	2.82µM*	0.0073µM*	0.0461µM*	-82.5%
CC12CC[C@H]3[C@@H](CCC4(O)C[C@H](O)CCC34/C=N/NC(=O)c3ccc(O)cc3)C1(O)CCC2C1=CC(=O)OC1 (stereo partly drawn)	9.1	5.2%	13.9%	1.2%	0.8%	1.1%
CCCCn1c(=O)c(C(=O)Nc2ccccc2C)c(O)c2ccccc21	29.9	nt	7.0%	9.2µM*	8.2µM*	14.5%
Cc1nc(-c2cccc(CN(C)C(=O)Oc3ccc([N+](=O)[O-])cc3)c2)no1	-7.4	nt	nt	16.4µM*	?	nt
COP(=S)(OC)Oc1ccc(S(=O)(=O)N(C)C)cc1	nt	8.5%	nt	4.9%	8.8%	nt
C[C@H]1COC(=O)[C@@H](Cc2ccc(F)cc2)CC/C=C/C[C@H](CC(=O)N(CCO)Cc2ccccc2)C(=O)N1	-28.4	0.6%	0.0%	16.4µM*	16.4µM*	-7.5%
CCC(C(=O)Nc1ccccc1F)N1C(=O)CN=C(c2ccccc2)c2ccccc21 (stereo not drawn)	nt	-7.0%	-3.2%	23.1µM*	?	-20.6%
COCCCOc1ccnc(CS(=O)c2nc3ccccc3[nH]2)c1C (stereo not drawn)	17.4	12.2%	-3.0%	?	23.7µM*	-15.6%
COC(=O)C1=C(c2ccc(F)cc2OCc2ccccc2)C[C@@H]2CC[C@H]1N2C(=O)NCc1ccc(OC)cc1	?	0.5%	9.7%	?	?	6.3%
